CYP2C19 act = human CYP2C19 activators, primary screen, biochemical, luminescence; recombinant CYP2C19, luciferin-H EGE luminescence; hits give high values; 0 = fully inhibited enzyme, 1 = untreated enzyme; activation factor at 5 µM; 96,000 tested, under 10 active; AID 1025, 2008;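 active means activation factor of at least 2 at 5 µM in the primary screen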
Target sequence (P33261 whole entry, looked up): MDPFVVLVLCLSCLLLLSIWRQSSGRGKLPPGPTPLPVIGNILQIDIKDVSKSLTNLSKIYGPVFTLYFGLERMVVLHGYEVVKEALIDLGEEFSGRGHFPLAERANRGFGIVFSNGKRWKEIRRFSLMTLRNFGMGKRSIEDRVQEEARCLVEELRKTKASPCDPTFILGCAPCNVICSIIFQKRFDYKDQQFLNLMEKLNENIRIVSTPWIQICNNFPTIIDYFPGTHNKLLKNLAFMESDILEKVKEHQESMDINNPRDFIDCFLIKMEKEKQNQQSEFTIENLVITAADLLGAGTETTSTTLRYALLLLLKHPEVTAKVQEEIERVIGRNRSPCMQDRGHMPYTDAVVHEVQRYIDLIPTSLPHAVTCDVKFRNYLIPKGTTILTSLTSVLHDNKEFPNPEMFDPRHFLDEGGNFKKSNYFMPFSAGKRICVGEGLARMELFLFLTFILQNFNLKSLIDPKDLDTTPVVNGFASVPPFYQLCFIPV
Measles CPE = compounds protecting cells from measles virus cytopathic effect, primary screen, measles RdRp inhibitor project, single point, MLSMR library, absorbance; AID 841, 2007; Measles virus-infected cells, CPE protection; protection (pct of control), % at 4 µM; 1.5% of 140,000 active; in the data active means protection mostly above about 24%, no sharp cut-off; inactive means mostly below about 26%
CYP2C9 activ = human CYP2C9 activators, primary screen, biochemical, luminescence; Cytochrome P450 2C9 (Homo sapiens), P11712; recombinant CYP2C9, luciferin-H conversion; hits give high values; factor 1 = untreated enzyme, 0 = blocked; activation factor at 5 µM; 1.4% of 96,000 active; AID 1024, 2008;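 active means activation factor of 2 or more for CYP2C9 at a 5 µM dose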
CYP2C19 inh = blockers of cytochrome P450 2C19 activity – biochemical, luminescence, ADME assay, primary screen; inhibition, % at 5 µM; 21% of 96,000 active; AID 778, 2007; CYP2C19 Supersomes, luciferin-H EGE luminescence, 30 min;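 active means CYP2C19 inhibition above a set limit at 5 µM in the primary screen, cut at about 50% in these data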
CYP2C9 inh = blockers of cytochrome P450 2C9 activity – biochemical, luminescence, ADME assay, primary screen; 20% of 96,000 active; AID 777, 2007; CYP2C9 Supersomes, luciferin-H conversion; P11712; inhibition, % at 5 µM;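 active means blocking of liver enzyme CYP2C9 beyond about 50% at 5 µM, limit read from the data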
Large screens that a line does not name were inactive. In the library only some 22% were active in any assay of this set; here they are far more common.

Cc1nc(N2CCN(Cc3ccc4c(c3)OCO4)CC2)nc2c1C(=O)CC(c1ccco1)C2 (configuration not stated)	CYP2C19 inh 73, CYP2C9 inh 88
O=C(NCc1ccc(F)cc1)c1ccc(S(=O)(=O)Nc2cccc(C(F)(F)F)c2)cc1	none (no result: CYP2C19 act, CYP2C9 activ, CYP2C19 inh, CYP2C9 inh)
O=C(NCCCN1CCOCC1)C1CCC(=O)N1C1CCCCC1 (configuration not stated)	none
Cn1c(CSc2nnc(SCc3ccccc3)s2)nc2ccccc21	CYP2C19 inh 60
O=C(NCc1ccco1)C(c1ccccc1F)N(Cc1cccnc1)C(=O)Cn1nnc2ccccc21 (configuration not stated)	none
COCc1nnc(NS(=O)(=O)c2c(C)cc(C)cc2C)s1	CYP2C9 inh 84
CC(C)C(=O)NC(=O)[C@@H]1CCCN1C(=O)/C=C/c1ccccc1	none (no result: CYP2C19 act, CYP2C9 activ, CYP2C19 inh, CYP2C9 inh)
O=C(NCc1ccc2c(c1)OCO2)c1cccc(S(=O)(=O)N2CCCCC2)c1	none (no result: CYP2C19 act, CYP2C9 activ, CYP2C19 inh, CYP2C9 inh)
O=C(CN1C(=O)C2C3C=CC(C3)C2C1=O)Nc1nc(SCc2ccc(Cl)cc2)n[nH]1 (configuration not stated)	CYP2C19 inh 60
O=C(NCc1cccnc1)c1ccc2c(c1)OCO2	none
COc1ccc(C(=O)N2CCN(c3ccc(C)c(C)c3)CC2)cc1OC	none
O=C(COC(=O)c1cccc(S(=O)(=O)N2CCc3ccccc32)c1)Nc1ccc(Cl)cn1	Measles CPE 35 (no result: CYP2C19 act, CYP2C9 activ, CYP2C19 inh, CYP2C9 inh)
Cc1nc(-c2ccc(O)c(O)c2)cs1	none
Cc1ccc(-c2nc(CS(=O)(=O)CC(=O)NCCCN3CCN(C)CC3)c(C)o2)cc1	none
O=C(COC(=O)/C=C/c1cccs1)Nc1nc(-c2ccccc2)cs1	none (no result: CYP2C19 act, CYP2C9 activ, CYP2C19 inh, CYP2C9 inh)
COc1cccc(NC(=O)CN2C(=O)COc3ccc(Cl)cc32)c1	CYP2C19 inh 91.7, CYP2C9 inh 78.4
CCOC(=O)c1cc2c(C)n(-c3ccc(OCC)cc3)c(C)c2cc(C(=O)OCC)c1=O	none (no result: CYP2C19 act, CYP2C9 activ, CYP2C19 inh, CYP2C9 inh)
CCOC(=O)c1sc(/N=C/N(C)C)nc1C	none (no result: CYP2C19 act, CYP2C9 activ, CYP2C19 inh, CYP2C9 inh)
Cc1c(NC(=S)NC(=O)COc2ccccc2)c(=O)n(-c2ccccc2)n1C	none (no result: CYP2C19 act, CYP2C9 activ, CYP2C19 inh, CYP2C9 inh)
Cn1nc(C(=O)N2CCOCC2)c2ccccc2c1=O	none (no result: Measles CPE)
Cc1ccc2cc3cc(C(=O)NCCCN4CCc5ccccc5C4)oc3nc2c1	CYP2C19 inh 64
C=CCSc1nnc(-c2ccccc2NC(=O)CC)c(=O)[nH]1	CYP2C9 inh 52
COC(=O)c1c(C(=O)OC)c(C)n(Cc2cccnc2)c1C	CYP2C9 inh 51
Cc1ccc(S(=O)(=O)c2c(C)nn(C(C)(C)C)c2OC(=O)c2ccc(Br)o2)cc1	CYP2C19 inh 70, CYP2C9 inh 95
COc1ccc(C(N)CCc2ccc(C)o2)cc1 (configuration not stated)	none
CN1CCN(Cc2c(O)ccc3c(=O)c(Oc4ccccc4Cl)c(C(F)(F)F)oc23)CC1	none
Cc1nc(NC2CCCC2)sc1C(=O)N(C)C	none
Cc1ccc(NC(=O)C(=O)NCc2ccc(/C=C(/C#N)C(=O)NCc3cccnc3)o2)cc1	CYP2C9 inh 58
CCN1C(=O)C2(C(C#N)=C(N)Oc3n[nH]c(C(C)C)c32)c2ccccc21 (configuration not stated)	none
O=C1CC(N2CCCCC2)C(=O)N1c1ccccc1 (configuration not stated)	none (no result: CYP2C19 act, CYP2C9 activ, CYP2C19 inh, CYP2C9 inh)
COc1ccccc1OCCNC(=O)c1ccc(S(=O)(=O)N(C)C)cc1	none
CSc1cc(-c2ccccc2)n(Cc2ccc(Cl)cc2Cl)c(=O)c1C#N	CYP2C9 inh 51
O=C(Nc1ccc(N2CCCC2)cc1)c1cccc(-c2cc3ccccc3oc2=O)c1	none (no result: CYP2C19 act, CYP2C9 activ, CYP2C19 inh, CYP2C9 inh)
NC(=O)c1ccc(-n2nnnc2SCc2ccccc2)cc1	CYP2C19 inh 87.4
COC(=O)[C@H]1C2CCC(C(=O)OC)(CC2)[C@H]1C(=O)OC	none
COc1ccc(CC(=O)n2nc(-c3ccccc3)nc2NCc2ccco2)cc1	CYP2C9 inh 56
COc1ccc(OCC(=O)NCc2cccnc2)cc1	CYP2C19 inh 58.1
CNC(=S)N/N=C(\C)c1ccc(C)c(C)c1	none (no result: CYP2C19 act, CYP2C9 activ, CYP2C19 inh, CYP2C9 inh)
Cc1ccccc1C(=O)NC(C)c1ccc2c(c1)CCCC2 (configuration not stated)	CYP2C9 activ 2.2
O=C(/C(=C/c1ccc(Cl)cc1)c1nc2ccccc2[nH]1)c1cccs1	CYP2C19 inh 76, CYP2C9 inh 99
Cc1ccc2c(COn3nnc4ccc(S(=O)(=O)N(C)C)cc43)cc(=O)oc2c1C	none
CSc1ccc(NC(=O)CC(C)=O)cc1	none
CC(C)CC(OC(=O)c1cccs1)C(=O)NCc1ccco1 (configuration not stated)	none
COc1cc(/C=N/NC(=O)CSc2cc(C)c(Br)cc2C)ccc1O	CYP2C9 inh 76
COc1cc2ccccc2cc1C(=O)Nc1ccccc1N1CCN(S(C)(=O)=O)CC1	CYP2C19 inh 50
Cc1cc2oc(=O)cc(CN3CCOCC3)c2cc1C	none
C=CCn1c(CNC(=O)c2cccs2)n[nH]c1=S	none (no result: CYP2C19 act, CYP2C9 activ, CYP2C19 inh, CYP2C9 inh)
O=C(CNC(=O)c1ccc(Cl)cc1)N/N=C/C=C/c1ccccc1	none (no result: CYP2C19 act, CYP2C9 activ, CYP2C19 inh, CYP2C9 inh)
CC1=C(C(=O)OCc2ccc3c(c2)OCO3)C(c2ccccc2)NC(=O)N1 (configuration not stated)	none
CCCCCCn1c(CN2CCN(C(=O)c3ccco3)CC2)nc2c1c(=O)n(C)c(=O)n2C	none (no result: CYP2C19 act, CYP2C9 activ, CYP2C19 inh, CYP2C9 inh)
O=c1/c(=C/c2ccccn2)sc2nc3ccccc3n12	CYP2C19 inh 71.0, CYP2C9 inh 53.6
CCOC(=O)c1c(NC(=O)CSC(=S)N(C)C)sc(C)c1C	none (no result: CYP2C19 act, CYP2C9 activ, CYP2C19 inh, CYP2C9 inh)
COc1ccc(-n2ccnc2SCC(=O)Nc2ccccc2)cc1	CYP2C19 inh 60, CYP2C9 inh 60
CN1C(=S)SC(N(O)C(=O)Nc2cccc3ccccc23)C1(C)C (configuration not stated)	none
O=[N+]([O-])c1cccc(C(=Nc2ccccc2Cl)NO)c1	CYP2C19 inh 87.4, CYP2C9 inh 61.7
CCCc1cc(NCC2CCCO2)n2c(nc3ccccc32)c1C#N (configuration not stated)	CYP2C9 inh 60
CCOC(=O)c1cccc(NC(=O)Cn2c(CC(=O)NC)nc3ccccc32)c1	CYP2C9 inh 71
O=C(O)CCSc1nc2ccc(Br)cc2[nH]1	none
Cc1c(C(=O)NCc2ccc3c(c2)OCO3)oc2ccc(Br)cc12	CYP2C9 inh 97
CCOC(=O)c1ccccc1NC(=O)CN1C(=O)c2ccccc2S1(=O)=O	none
Cc1cc(C(=O)Nc2cc(C)n(Cc3ccc(Cl)cc3)n2)no1	none (no result: CYP2C19 act, CYP2C9 activ, CYP2C19 inh, CYP2C9 inh)
COc1cc(NC(=O)Cc2cccs2)cc(OC)c1	Measles CPE 34, CYP2C19 inh 81
Cc1ccc(/C=C/c2nc3ccccc3s2)s1	CYP2C19 inh 72
CCOC(=O)c1c(C)oc2c1c(C(c1ccncc1)N1CCOCC1)c(O)c1ccccc12 (configuration not stated)	CYP2C19 inh 98, CYP2C9 inh 97
